In PubChem BioAssay AID2174 (The Scripps Research Institute Molecular Screening Center, 2009):
About 500 (0.16%) of roughly 320,000 compounds were called active. The sample holds actives, similar compounds and a random draw of the others, so the mix is not that of the screen.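 How the source made its calls: active means inhibition above the mean of all tested compounds plus 3 SD, set per campaign (cut at about 14% in these data); inactive means the rest.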

These molecules were tested against Acyl-protein thioesterase 1 (Homo sapiens) (UniProt O75608) (assay: inhibition of human lysophospholipase 1 – biochemical, fluorescence polarization, FP-Rh probe ABPP, counter-screen for PME1 inhibitor project, primary screen (AID 2174;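 further: inhibitors block serine hydrolase probe labeling of LYPLA1 so polarization falls; 0% = enzyme with DMSO and 100% = wells lacking LYPLA1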)). Details: recombinant LYPLA1, FP-Rh probe fluorescence polarization; at 5.9 µM; hits give high values.
Sequence of Acyl-protein thioesterase 1 (Homo sapiens) (O75608 whole entry, looked up): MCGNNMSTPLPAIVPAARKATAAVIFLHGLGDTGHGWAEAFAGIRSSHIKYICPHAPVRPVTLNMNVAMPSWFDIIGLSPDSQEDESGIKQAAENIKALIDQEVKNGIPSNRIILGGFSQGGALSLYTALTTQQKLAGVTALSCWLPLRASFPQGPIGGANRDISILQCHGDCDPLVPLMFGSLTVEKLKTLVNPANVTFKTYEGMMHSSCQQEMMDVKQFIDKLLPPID

| Compound | inhibition |
| --- | --- |
| Cc1sc2ncn(CC(=O)NCCCC(=O)NCc3ccc(F)cc3)c(=O)c2c1C | 3.83% (inactive) |
| COc1cccc(NC(=S)NC(=O)c2c(Cl)c(C)nn2C)c1 | -3.22% (inactive) |
| CC1CCCCC1NC(=O)NC(=O)COC(=O)C1=NN(c2ccccc2)C(=O)CC1 (stereo not drawn) | -3.28% (inactive) |
| O=C(CN1CCN(c2cccc(Cl)c2)CC1)Nc1ccc(S(=O)(=O)N2CCOCC2)cc1 | 18.1% (active) |
| COc1cc(OC)cc(-c2c(-c3ccc(F)cc3)c3cc(-c4ccc5cc[nH]c5c4)ccc3n2C)c1 | -1.29% (inactive) |
| CCCCn1c(N)c(N(CCC(C)C)C(=O)c2ccc(COc3ccccc3)o2)c(=O)[nH]c1=O | 2.38% (inactive) |
| CCC(Cc1ccccc1)NC(=O)C1CCCCC1 (stereo not drawn) | -0.48% (inactive) |
| O=S(=O)(NCCCN1CCOCC1)c1ccc(F)c(Cl)c1 | 2.43% (inactive) |
| Cc1ccc(NC(=O)c2ccc(CSc3ncnc4nc[nH]c34)cc2)c(C)c1 | -1.38% (inactive) |
| NC(=O)C1(N2CCCCC2)CCN(C2CC(=O)N(Cc3ccc(N4CCCC4=O)cc3)C2=O)CC1 (stereo not drawn) | 2.22% (inactive) |
| CC(=O)N1CCN(C(=O)c2cc(-c3ccc(Cl)s3)nc3ccccc23)CC1 | -4.07% (inactive) |
| C=CCNC(=O)c1cc(-c2ccccc2O)on1 | -0.65% (inactive) |
| COc1ccccc1N1CC(C(=O)NCCN2C(=O)S/C(=C\c3cccnc3)C2=O)CC1=O (stereo not drawn) | -0.75% (inactive) |
| CCn1cc(-c2cc(C(=O)O)on2)c(C)n1 | -0.98% (inactive) |
| CCOc1ncccc1C(=O)OCC(=O)c1c[nH]c2ccccc12 | -4.27% (inactive) |
| COc1ccc(N2CC(C(=O)NCCN3C(=O)S/C(=C\c4cccnc4)C3=O)CC2=O)c(OC)c1 (stereo not drawn) | 67.3% (active) |
| CCOc1ccc(C(=O)NC(=S)Nc2ccc(NC(=O)C(C)C)cc2)cc1[N+](=O)[O-] | 2.01% (inactive) |
| Cc1ccc(N(CC(=O)NC2CCCCC2)C(=O)CCCC(=O)Nc2ccccn2)c(C)c1 | -5.08% (inactive) |
| C=C(C)CSc1nc(N)c2c3c(sc2n1)CCC3 | -2.73% (inactive) |
| Cc1c(Nc2nc3ccccc3nc2NS(=O)(=O)c2cccs2)c(=O)n(-c2ccccc2)n1C | -0.16% (inactive) |

| Compound | inhibition |
| --- | --- |
| Cc1cccc(N2CCN(C(=O)CN(C)S(=O)(=O)c3ccc4c(c3)CCC(=O)N4)CC2)c1C | 16.5% (active) |
| Cc1cc(C)c2c(n1)sc1c(=O)n(-c3ccccc3)c(=O)[nH]c12 | -3.16% (inactive) |
| O=c1[nH]c2cccnc2n1-c1ccc([N+](=O)[O-])cc1 | -1.44% (inactive) |
| Cc1ccc(N2CCN(/N=C/c3cccs3)CC2)cc1 | 2.05% (inactive) |
| Cc1c(Br)c([N+](=O)[O-])nn1CC(=O)N1CCN(Cc2ccccc2)CC1 | 1.03% (inactive) |
| Cc1ccccc1Nc1nc(N)nc(CSc2ccccc2)n1 | -4.27% (inactive) |
| O=C(c1ccc(-c2ccccc2)cc1)C1CCCN(C(=O)c2cncs2)C1 (stereo not drawn) | 24% (active) |
| CCOC(=O)Cc1csc(NC(=O)CN(C)S(=O)(=O)c2ccc3c(c2)CCC(=O)N3)n1 | -0.84% (inactive) |
| COc1ccc(C2CC(c3cccs3)Nc3nnnn32)cc1 (stereo not drawn) | 0.92% (inactive) |
| O=C(O)c1ccccc1-c1ccccc1C(=O)NCCc1ccccc1 | -3.92% (inactive) |
| COc1ccccc1-n1c(=S)[nH]c2c(sc(=S)n2-c2ccc(C)cc2C)c1=O | 2.01% (inactive) |
| O=C(CSc1nc2ccccc2c(=O)n1-c1ccc(F)cc1)NC1CC1 | 0.87% (inactive) |
| Cc1cccc(-n2c(SCC(N)=O)nc3c(c2=O)C2(CCCCC2)Cc2ccccc2-3)c1 | -3.86% (inactive) |
| COc1cccc(OC)c1C(=O)NC(=S)Nc1ccc(N2CCOCC2)c(Cl)c1 | -4.94% (inactive) |
| O=C1CC(C(F)(F)C(F)(F)C(F)(F)C(F)(F)F)=Nc2ccccc2N1 | 0.46% (inactive) |
| CC(C)S(=O)(=O)c1csc(NC(=O)Nc2ccc(Cl)cc2)c1Cl | -33.1% (inactive) |
| CCN(CC)C(=O)CSc1ncnc2c1cnn2-c1ccccc1 | -1.45% (inactive) |
| CCCCn1c(N)c(N(CC(C)C)C(=O)C2CSC3(C)CCC(=O)N23)c(=O)[nH]c1=O (stereo not drawn) | -1.21% (inactive) |
| CCOC(=O)c1cc2cc(-c3c(C(=O)OCC)oc4cc(O)cc(O)c4c3=O)ccc2o1 | 9.58% (inactive) |
| O=C(O)c1ccccc1NC(=S)NC(NC(=O)c1ccccc1[N+](=O)[O-])C(Cl)(Cl)Cl (stereo not drawn) | 2.28% (inactive) |

| Compound | inhibition |
| --- | --- |
| CC(C)c1ccc(S(=O)(=O)N2CCN(C(=O)CN3C(=O)NC(C)(c4ccccc4)C3=O)CC2)cc1 (stereo not drawn) | 0.26% (inactive) |
| Cn1ccc(=NC=C(C#N)C#N)c2ccccc21 | -3.88% (inactive) |
| Cn1cc(/C=C/C(=O)N2CCCC(C(=O)c3ccc(C(F)(F)F)cc3)C2)cn1 (stereo not drawn) | -3.26% (inactive) |
| CCCc1ccc(OCC(O)CN2CCN(C(=O)OCC)CC2)cc1 (stereo not drawn) | 2.73% (inactive) |
| CCc1[nH]nc(C(=O)N2CCCC(CO)(Cc3ccc(F)cc3F)C2)c1C (stereo not drawn) | -0.39% (inactive) |
| CCN1CCN(CCNC(=O)c2ccc3c(c2)NC(=O)/C(=C\c2ccc(OC)c(OC)c2)S3)CC1 | 24.7% (active) |
| NS(=O)(=O)c1ccc(NC(=S)NNC(=O)c2cccs2)cc1 | 0.82% (inactive) |
| COc1cnn(-c2ccc([N+](=O)[O-])cc2)c(=O)c1Cl | 3.8% (inactive) |
| CCOc1ccc(S(=O)(=O)N2CCCCC2)cc1NC(=O)CN1CCCC1c1cccs1 (stereo not drawn) | -2.05% (inactive) |
| CCOc1ccc(C(=O)NCC(=O)N2CCN(c3ccc(C(F)(F)F)cn3)CC2)cc1 | 2.56% (inactive) |
| COc1ccc(S(=O)(=O)N/N=C\c2ccc(OC)c(COc3ccc(C)cc3[N+](=O)[O-])c2)cc1 | 3.24% (inactive) |
| O=C1COc2ccc(NC(=O)N3CCN(c4ccc(F)cc4)CC3)cc2N1 | -0.21% (inactive) |
| Cn1c(=O)c2c(nc(N/N=C/c3cccs3)n2Cc2ccc(Br)cc2)n(C)c1=O | 4.08% (inactive) |
| Cc1nc(C(=O)N2CCCC(C(=O)c3ccc(Cl)cc3)C2)cs1 (stereo not drawn) | -0.29% (inactive) |
| O=C(CSc1ncnc2c1nnn2Cc1ccc(F)cc1)NC1CCCC1 | 1.1% (inactive) |
| O=c1[nH][nH]c(C(F)(F)F)c1C=NCc1ccccc1Cl | 1.78% (inactive) |
| CCN1C(=O)/C(=c2\s/c(=C3\Sc4ccccc4N3C)c(=O)n2C)N(C)C1=S | -0.75% (inactive) |
| COc1ccccc1C(=O)NC(CCSC)C(=O)N1CCN(C/C=C/c2ccccc2)CC1 (stereo not drawn) | 18.2% (active) |
